In PubChem BioAssay (EPA / NIEHS):
Records with an inconclusive call do not appear. A structure can be active in one record and inactive in another. Calls of active or inactive are those of the source. How the source made its calls: active means hit-call score of the fitted dose curve at least 0.9, where 1 is the maximum; inconclusive means response in the unintended direction; inactive means score below 0.9.

Columns and labels:
[1] = biological target: D(1A) dopamine receptor (Homo sapiens) (UniProt P21728); experiment: NVS_GPCR_hDRD1: NovaScreen (NVS) G Protein-Coupled Receptor Assay for human Dopamine Receptor D1 (DRD1) (AID 2283269)
Chain of D(1A) dopamine receptor (Homo sapiens) (P21728 whole entry, looked up): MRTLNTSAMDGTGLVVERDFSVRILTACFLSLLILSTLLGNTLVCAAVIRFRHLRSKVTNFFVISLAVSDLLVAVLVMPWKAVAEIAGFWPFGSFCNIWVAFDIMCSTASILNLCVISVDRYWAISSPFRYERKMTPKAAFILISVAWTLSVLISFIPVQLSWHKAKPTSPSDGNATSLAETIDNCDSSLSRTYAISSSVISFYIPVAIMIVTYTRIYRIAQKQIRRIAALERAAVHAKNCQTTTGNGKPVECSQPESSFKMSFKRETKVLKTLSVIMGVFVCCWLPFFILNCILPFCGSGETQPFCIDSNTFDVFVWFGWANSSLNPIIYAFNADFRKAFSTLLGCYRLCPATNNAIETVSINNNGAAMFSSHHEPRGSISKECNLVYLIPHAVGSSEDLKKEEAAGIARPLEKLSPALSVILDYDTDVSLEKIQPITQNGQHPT
Summary of the method: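 Cell-free competition with radioligand, filter-trapped and scintillation-counted 1 h post-dose, using HEK293-derived human D1 preparation. Duplicate single-point testing at 25 uM first, then concentration series for actives; DMSO served as baseline, loss-of-signal scored.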

[2] = biological target: human Neurokinin, NK2 Receptor, TACR2 (gene 6865) (UniProt P21452); experiment: NVS_GPCR_hNK2: NovaScreen (NVS) G Protein-Coupled Receptor Assay for human Neurokinin, NK2 Receptor (AID 2283278);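 further: actives reduce bound radioligand signal relative to DMSO baseline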
Chain of human Neurokinin, NK2 Receptor, TACR2 (gene 6865) (P21452 whole entry, looked up): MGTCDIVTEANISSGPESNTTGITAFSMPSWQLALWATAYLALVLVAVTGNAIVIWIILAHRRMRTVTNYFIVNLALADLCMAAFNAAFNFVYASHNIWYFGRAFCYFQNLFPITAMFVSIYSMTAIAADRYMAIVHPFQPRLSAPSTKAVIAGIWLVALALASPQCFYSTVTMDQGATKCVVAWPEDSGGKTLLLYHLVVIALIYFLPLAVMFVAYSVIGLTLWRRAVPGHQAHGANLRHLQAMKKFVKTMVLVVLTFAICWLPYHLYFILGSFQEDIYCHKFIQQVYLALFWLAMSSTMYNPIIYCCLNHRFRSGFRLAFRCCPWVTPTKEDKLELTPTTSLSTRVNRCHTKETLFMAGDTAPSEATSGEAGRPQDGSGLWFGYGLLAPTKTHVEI
Summary of the method: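 Cell-free radioligand binding using receptor protein extracted from CHO cells; readings taken 4 hours after chemical dosing by filter-based scintillation counting. Primary screen ran single concentration (25 uM) in duplicate; actives followed up in concentration series, loss-of-signal versus DMSO baseline.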

[3] = biological target: human Dopamine Receptor D2 (DRD2), DRD2 (gene 1813) (UniProt P14416); experiment: NVS_GPCR_hDRD2s: NovaScreen (NVS) G Protein-Coupled Receptor Assay for human Dopamine Receptor D2 (DRD2) (AID 2283266)
Chain of human Dopamine Receptor D2 (DRD2), DRD2 (gene 1813) (P14416 whole entry, looked up): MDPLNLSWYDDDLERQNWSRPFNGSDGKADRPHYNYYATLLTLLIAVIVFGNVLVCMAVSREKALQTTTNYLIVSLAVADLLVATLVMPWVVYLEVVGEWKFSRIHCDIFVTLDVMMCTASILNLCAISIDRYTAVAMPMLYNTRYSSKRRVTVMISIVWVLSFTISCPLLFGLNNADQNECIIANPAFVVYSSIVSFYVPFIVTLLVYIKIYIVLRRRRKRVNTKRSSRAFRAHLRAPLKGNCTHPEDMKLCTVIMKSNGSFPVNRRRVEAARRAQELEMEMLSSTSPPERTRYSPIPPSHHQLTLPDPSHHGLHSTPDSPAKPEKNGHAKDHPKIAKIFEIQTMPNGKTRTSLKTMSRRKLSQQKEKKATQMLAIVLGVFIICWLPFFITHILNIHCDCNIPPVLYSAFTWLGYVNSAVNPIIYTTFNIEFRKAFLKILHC
Experimental: (§1) NVS_GPCR_hDRD2s is a biochemical, single-readout assay that uses extracted gene-proteins from CHO in a cell-free assay. Measurements were taken 1.5 hours after chemical dosing in a 96-well plate.NVS_GPCR_hDRD2s is one of one assay component(s) measured or calculated from the NVS_GPCR_hDRD2s assay. It is designed to make measurements of radioligand binding, a form of binding reporter, as detected with scintillation counting signals by Filter-based radiodetection technology.Data from the assay component NVS_GPCR_hDRD2s was analyzed into 1 assay endpoint. This assay endpoint, NVS_GPCR_hDRD2s, was analyzed in the positive analysis fitting direction relative to DMSO as the negative control and baseline of activity. […] Furthermore, this assay endpoint can be referred to as a primary readout, because the performed assay has only produced 1 assay endpoint. […]
(§2) Binding assays used specific radioligands (tritiated, iodinated) with non-radioactive competitive displacement ligands in agonist or antagonist protocols (as indicated) and various reference compounds and inhibitors to titrate specific binding to receptors and transporters. Most enzyme assays (CYPs, kinases, phosphatases, proteases, HDACs) used recombinant protein and specific substrates (fluorescence mostly, some colorimetric and radioactive) and inhibitors, followed by a biochemical separation of substrate and product. […]

[4] = biological target: human Leukotriene B4 Receptor 1 (LTB4-BLT1), LTB4R (gene 1241) (UniProt Q15722); experiment: NVS_GPCR_hLTB4_BLT1: NovaScreen (NVS) G Protein-Coupled Receptor Assay for human Leukotriene B4 Receptor 1 (LTB4-BLT1) (AID 2283271)
Chain of human Leukotriene B4 Receptor 1 (LTB4-BLT1), LTB4R (gene 1241) (Q15722 whole entry, looked up): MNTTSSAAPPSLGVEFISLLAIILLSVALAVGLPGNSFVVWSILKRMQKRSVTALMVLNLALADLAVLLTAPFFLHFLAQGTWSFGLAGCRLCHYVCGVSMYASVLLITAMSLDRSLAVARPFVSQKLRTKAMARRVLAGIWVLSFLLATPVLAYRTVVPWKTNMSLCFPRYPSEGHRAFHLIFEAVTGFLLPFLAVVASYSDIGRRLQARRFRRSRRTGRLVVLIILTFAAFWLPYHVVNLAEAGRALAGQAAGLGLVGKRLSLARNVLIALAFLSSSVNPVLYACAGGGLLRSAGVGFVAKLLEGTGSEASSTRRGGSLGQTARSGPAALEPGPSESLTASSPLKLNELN
Summary of the method: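 Radioligand displacement binding on receptor extracted from human neutrophils, cell-free, 1 h after dosing; filter-based scintillation counting. Primary screen in duplicate at 25 uM, actives retested in concentration-response up to 50 uM; loss of signal versus DMSO.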

[5] = biological target: Muscarinic acetylcholine receptor M2 (Homo sapiens) (UniProt P08172); experiment: NVS_GPCR_hM2: NovaScreen (NVS) G Protein-Coupled Receptor Assay for human Muscarinic, M2 Receptor (AID 2283273)
Chain of Muscarinic acetylcholine receptor M2 (Homo sapiens) (P08172 whole entry, looked up): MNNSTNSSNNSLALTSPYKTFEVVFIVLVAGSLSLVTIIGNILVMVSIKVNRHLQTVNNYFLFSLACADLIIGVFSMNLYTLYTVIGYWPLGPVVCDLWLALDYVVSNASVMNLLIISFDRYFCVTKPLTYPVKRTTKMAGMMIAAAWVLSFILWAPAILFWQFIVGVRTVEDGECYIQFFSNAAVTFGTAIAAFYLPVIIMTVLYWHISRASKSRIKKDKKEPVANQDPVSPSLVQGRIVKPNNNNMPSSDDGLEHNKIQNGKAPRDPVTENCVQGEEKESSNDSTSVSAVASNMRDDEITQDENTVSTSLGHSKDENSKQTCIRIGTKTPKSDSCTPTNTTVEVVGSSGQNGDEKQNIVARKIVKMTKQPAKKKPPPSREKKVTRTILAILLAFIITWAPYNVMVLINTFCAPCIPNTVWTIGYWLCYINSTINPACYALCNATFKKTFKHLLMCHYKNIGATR
Experimental: NVS_GPCR_hM2 is a biochemical, single-readout assay that uses extracted gene-proteins from CHO in a cell-free assay. Measurements were taken 1 hour after chemical dosing in a 96-well plate.NVS_GPCR_hM2 is one of one assay component(s) measured or calculated from the NVS_GPCR_hM2 assay. It is designed to make measurements of radioligand binding, a form of binding reporter, as detected with scintillation counting signals by Filter-based radiodetection technology.Data from the assay component NVS_GPCR_hM2 was analyzed into 1 assay endpoint. This assay endpoint, NVS_GPCR_hM2, was analyzed in the positive analysis fitting direction relative to DMSO as the negative control and baseline of activity. Using a type of binding reporter, loss-of-signal activity can be used to understand changes in the binding as they relate to the gene CHRM2. Furthermore, this assay endpoint can be referred to as a primary readout, because the performed assay has only produced 1 assay endpoint. To generalize the intended target to other relatable targets, this assay endpoint is annotated to the gpcr intended target family, where the subfamily is rhodopsin-like receptor.
Binding assays used specific radioligands (tritiated, iodinated) with non-radioactive competitive displacement ligands in agonist or antagonist protocols (as indicated) and various reference compounds and inhibitors to titrate specific binding to receptors and transporters. Most enzyme assays (CYPs, kinases, phosphatases, proteases, HDACs) used recombinant protein and specific substrates (fluorescence mostly, some colorimetric and radioactive) and inhibitors, followed by a biochemical separation of substrate and product. All assays for the biochemical HTS were initially run in duplicate at a single concentration (10 uM for CYP450 assays and 25 uM for all others). […] Each assay was run with positive and negative controls, and concurrent controls on every plate. The follow-up (secondary) screen tested active chemical-pairs in concentration series, as well as a few additional assays not tested in the primary screen, some selected negative inactives, and several cases re-run in the concentration series for confirmatory purposes.

[6] = biological target: human Muscarinic, M4 Receptor, CHRM4 (gene 1132) (UniProt P08173); experiment: NVS_GPCR_hM4: NovaScreen (NVS) G Protein-Coupled Receptor Assay for human Muscarinic, M4 Receptor (AID 2283274)
Chain of human Muscarinic, M4 Receptor, CHRM4 (gene 1132) (P08173 whole entry, looked up): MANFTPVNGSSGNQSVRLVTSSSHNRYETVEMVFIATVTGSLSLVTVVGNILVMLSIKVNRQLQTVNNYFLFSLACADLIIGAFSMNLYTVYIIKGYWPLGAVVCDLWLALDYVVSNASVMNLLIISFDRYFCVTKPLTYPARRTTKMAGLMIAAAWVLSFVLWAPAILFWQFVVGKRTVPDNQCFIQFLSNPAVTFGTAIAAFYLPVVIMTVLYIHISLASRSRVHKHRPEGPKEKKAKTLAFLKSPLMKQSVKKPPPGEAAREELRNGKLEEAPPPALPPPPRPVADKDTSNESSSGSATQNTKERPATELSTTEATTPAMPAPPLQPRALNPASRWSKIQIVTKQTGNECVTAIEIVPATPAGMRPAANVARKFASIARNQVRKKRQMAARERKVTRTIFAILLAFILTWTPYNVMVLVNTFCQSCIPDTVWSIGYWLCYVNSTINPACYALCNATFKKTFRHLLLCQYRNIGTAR
Summary of the method: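 Cell-free radioligand displacement using CHO-derived human M4 receptor protein, 1 h after dosing; bound radioactivity by filtration and scintillation counting. Primary screen single 25 uM duplicate, actives followed in concentration series.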

[7] = biological target: Muscarinic acetylcholine receptor M5 (Homo sapiens) (UniProt P08912); experiment: NVS_GPCR_hM5: NovaScreen (NVS) G Protein-Coupled Receptor Assay for human Muscarinic, M5 Receptor (AID 2283275)
Chain of Muscarinic acetylcholine receptor M5 (Homo sapiens) (P08912 whole entry, looked up): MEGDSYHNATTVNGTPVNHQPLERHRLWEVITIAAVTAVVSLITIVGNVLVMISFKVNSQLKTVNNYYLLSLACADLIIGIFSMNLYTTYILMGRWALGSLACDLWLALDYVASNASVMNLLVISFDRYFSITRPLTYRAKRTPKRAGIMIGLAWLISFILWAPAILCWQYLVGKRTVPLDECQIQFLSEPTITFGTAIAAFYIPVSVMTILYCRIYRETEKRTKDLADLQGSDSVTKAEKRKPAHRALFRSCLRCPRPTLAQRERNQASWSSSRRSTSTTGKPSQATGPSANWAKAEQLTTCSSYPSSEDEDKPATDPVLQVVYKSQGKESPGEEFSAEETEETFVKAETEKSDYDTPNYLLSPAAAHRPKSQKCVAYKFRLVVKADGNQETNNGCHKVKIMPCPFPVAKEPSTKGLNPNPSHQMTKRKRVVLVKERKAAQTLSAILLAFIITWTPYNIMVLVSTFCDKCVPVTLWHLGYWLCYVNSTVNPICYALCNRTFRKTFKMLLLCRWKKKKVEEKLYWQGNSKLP
Experimental: as §1, with “NVS_GPCR_hM5” for “NVS_GPCR_hDRD2s”, “1 hour” for “1.5 hours”, “plate.NVS_GPCR_hM5” for “plate.NVS_GPCR_hDRD2s”, “NVS_GPCR_hM5,” for “NVS_GPCR_hDRD2s,”
as §2

[8] = biological target: human Neuropeptide Receptor Y1 (NPY1), NPY1R (gene 4886) (UniProt P25929); experiment: NVS_GPCR_hNPY1: NovaScreen (NVS) G Protein-Coupled Receptor Assay for human Neuropeptide Receptor Y1 (NPY1) (AID 2283276)
Chain of human Neuropeptide Receptor Y1 (NPY1), NPY1R (gene 4886) (P25929 whole entry, looked up): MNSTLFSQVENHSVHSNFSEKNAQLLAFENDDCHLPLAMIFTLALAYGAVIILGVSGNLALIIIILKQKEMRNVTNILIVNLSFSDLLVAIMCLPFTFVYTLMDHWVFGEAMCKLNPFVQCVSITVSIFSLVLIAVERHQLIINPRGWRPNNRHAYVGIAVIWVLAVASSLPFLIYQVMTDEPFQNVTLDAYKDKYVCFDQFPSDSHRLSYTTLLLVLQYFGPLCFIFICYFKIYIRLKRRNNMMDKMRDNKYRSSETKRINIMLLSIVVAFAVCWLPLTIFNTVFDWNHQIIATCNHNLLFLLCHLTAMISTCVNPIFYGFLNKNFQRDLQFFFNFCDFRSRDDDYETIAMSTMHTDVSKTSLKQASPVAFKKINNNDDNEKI
Summary of the method: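 Cell-free radioligand binding using receptor extracted from SK-N-MC cells, 1 h incubation, filter-based scintillation counting. Primary screen single concentration 25 uM in duplicate; actives followed in concentration series. Loss of bound signal scored versus DMSO.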

[9] = biological target: human Opioid Receptor Delta 1 (Opiate D1), OPRD1 (gene 4985) (UniProt P41143); experiment: NVS_GPCR_hOpiate_D1: NovaScreen (NVS) G Protein-Coupled Receptor Assay for human Opioid Receptor Delta 1 (Opiate D1) (AID 2283280)
Chain of human Opioid Receptor Delta 1 (Opiate D1), OPRD1 (gene 4985) (P41143 whole entry, looked up): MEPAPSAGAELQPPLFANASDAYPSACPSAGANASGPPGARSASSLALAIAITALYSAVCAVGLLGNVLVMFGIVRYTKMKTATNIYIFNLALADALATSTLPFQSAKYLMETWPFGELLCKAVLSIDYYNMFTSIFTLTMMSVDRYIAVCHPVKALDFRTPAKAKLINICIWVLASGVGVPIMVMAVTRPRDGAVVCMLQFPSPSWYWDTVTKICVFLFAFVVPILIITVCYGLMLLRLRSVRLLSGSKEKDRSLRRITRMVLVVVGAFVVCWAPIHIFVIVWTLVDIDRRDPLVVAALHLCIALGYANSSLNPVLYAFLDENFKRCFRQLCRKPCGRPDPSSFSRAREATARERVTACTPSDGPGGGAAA
Summary of the method: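 Radioligand displacement on membranes from CHO cells expressing the receptor, read by filter scintillation counting 1 h after dosing. Duplicate single-point screen at 25 uM, then concentration series for actives; loss of signal versus DMSO.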

[10] = biological target: Neuropeptide Y receptor type 2 (Homo sapiens) (UniProt P49146); experiment: NVS_GPCR_hNPY2: NovaScreen (NVS) G Protein-Coupled Receptor Assay for human Neuropeptide Receptor Y2 (NPY2) (AID 2283277)
Chain of Neuropeptide Y receptor type 2 (Homo sapiens) (P49146 whole entry, looked up): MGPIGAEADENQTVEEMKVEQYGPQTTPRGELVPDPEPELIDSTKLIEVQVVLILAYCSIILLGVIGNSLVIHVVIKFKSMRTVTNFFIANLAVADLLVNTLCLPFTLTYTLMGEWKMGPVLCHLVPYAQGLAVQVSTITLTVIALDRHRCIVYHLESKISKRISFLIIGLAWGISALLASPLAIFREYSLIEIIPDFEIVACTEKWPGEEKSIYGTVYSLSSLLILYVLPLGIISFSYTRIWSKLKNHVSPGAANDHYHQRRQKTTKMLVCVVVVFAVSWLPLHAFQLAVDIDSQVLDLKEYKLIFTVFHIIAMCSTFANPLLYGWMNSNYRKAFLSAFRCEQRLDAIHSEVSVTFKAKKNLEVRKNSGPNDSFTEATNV
Summary of the method: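 Radioligand binding on membranes extracted from SK-N-MC cells, cell-free, read 1 h after dosing by filter-based scintillation counting. Loss of signal vs DMSO. Primary screen in duplicate at 25 uM; actives followed up in concentration-response up to 50 uM.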

Q: For `CC(=O)OCC=C(C)CCC=C(C)CCC=C(C)C`, which outcome [1] is on record?
A: inactive

Q: `CCCCOCCOCCO` was tested. Which outcome [2] did it give?
A: inactive

Q: Which outcome [1] does the source give for `c1ccc2c(c1)-c1ccc3ccc4cccc5cc-2c1c3c45` here?
A: inactive

Q: What does the source list for `O=C(c1ccc(OCCN2CCCCC2)cc1)c1c(-c2ccc(O)cc2)sc2cc(O)ccc12`?
A: AC50 [3]: 1.07 µM (active); AC50 [1]: 0.948 µM (active); outcome [4]: inactive; AC50 [5]: 2.92 µM (active); AC50 [6]: 4.93 µM (active); AC50 [7]: 3.7 µM (active); AC50 [8]: 7.83 µM (active); AC50 [2]: 3.58 µM (active); AC50 [9]: 5.28 µM (active)

Q: `CC(=O)c1cccnc1` was tested. Which outcome [5] did it give?
A: inactive

Q: How did the AC50 [5] turn out when `Cc1cc(N)n(-c2ccccc2)n1` was run?
A: 13.9 µM (active)

Q: How did the AC50 [5] turn out when `CCOC(=O)C=Cc1ccccc1` was run?
A: 38.6 µM (active)

Q: How did the outcome [1] turn out when `C=C1CC[C@H]2O[C@]2(C)CC[C@@H]2[C@@H]1CC2(C)C` was run?
A: inactive

Q: What does the source list for `CC/C(=C(\c1ccccc1)c1ccc(OCCN(C)C)cc1)c1ccccc1`?
A: outcome [3]: inactive; AC50 [5]: 19.3 µM (active); AC50 [6]: 10.1 µM (active); AC50 [7]: 7.13 µM (active); AC50 [10]: 11.9 µM (active); AC50 [2]: 6.84 µM (active); outcome [2]: inactive; outcome [9]: inactive

Q: With `N#CCCCC(C#N)CCC#N` (stereo not given) as the compound, how does the outcome [1] read?
A: inactive

Q: Which results are given for `O=S1(=O)CC(Cl)(Cl)C(Cl)(Cl)C1`?
A: AC50 [1]: 20.1 µM (active); outcome [2]: inactive

Q: `CCC(=O)OC/C=C(\C)CCC=C(C)C` was tested. Which outcome [1] did it give?
A: inactive

Q: Which outcome [2] does the source give for `O=C1OC2(c3ccc(O)cc3Oc3cc(O)ccc32)c2ccccc21` here?
A: inactive

Q: `CC(C)(O)CCc1ccccc1` was tested. Which outcome [1] did it give?
A: inactive
